Screening data as filed in PubChem BioAssay.
RGS4-Gao reg: modulates binding of RGS4 to human Galphao | P09471 | Multiplexed bead flow cytometry; actives lie on both sides | binding response (% of control), % at 10 µM | 0.33% of 220,000 active | AID 1415; in the data active = binding response below about 49% or above about 150%; inactive = in between;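 note: fluorescent Galphao activated with aluminum fluoride binding bead-coupled RGS4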
Target sequence (P09471 whole entry, looked up): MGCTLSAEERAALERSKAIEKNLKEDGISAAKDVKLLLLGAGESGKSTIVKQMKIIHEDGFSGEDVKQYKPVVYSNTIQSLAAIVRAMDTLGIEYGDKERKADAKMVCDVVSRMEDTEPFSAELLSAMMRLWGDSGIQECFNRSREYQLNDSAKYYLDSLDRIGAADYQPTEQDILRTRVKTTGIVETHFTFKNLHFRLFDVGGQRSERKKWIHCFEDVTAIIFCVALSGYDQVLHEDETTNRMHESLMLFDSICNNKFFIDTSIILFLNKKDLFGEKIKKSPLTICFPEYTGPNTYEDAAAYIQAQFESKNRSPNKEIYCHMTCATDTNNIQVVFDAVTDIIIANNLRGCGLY
GSH fluor: GSH bead compound fluorescence profile. GSH beads flow cytometry, compound fluorescence 488/530 nm; hits give high values. fluorescence (KMESF) at 10 µM. 0.25% of 190,000 active. AID 1776; in the data active = fluorescence above about 89;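 note: glutathione beads carrying GST-tagged Bcl family fusion proteins plus one bare bead set; values are compound well signal with DMSO vehicle wells as background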
RGS16-Gao: modulates binding between human RGS16 and Galphao; O15492+P09471; bead-based flow cytometry RGS16-Galphao binding, fluorescence; actives lie on both sides; binding response (% of control), % at 10 µM; 0.38% of 220,000 active; AID 1441;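 note: Galphao activated by GDP with aluminum fluoride before binding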
Target sequence (O15492 whole entry, looked up): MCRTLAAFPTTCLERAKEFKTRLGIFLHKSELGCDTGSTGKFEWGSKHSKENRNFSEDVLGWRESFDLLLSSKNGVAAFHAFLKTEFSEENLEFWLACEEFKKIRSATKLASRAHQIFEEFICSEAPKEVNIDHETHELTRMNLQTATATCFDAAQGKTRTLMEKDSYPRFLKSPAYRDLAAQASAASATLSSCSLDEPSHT
Target sequence (P09471 whole entry, looked up): as the sequence (P09471 whole entry, looked up) above
Avidin fluor: compound fluoresces at 488/530 nm on avidin beads | compound fluorescence 488/530 nm, flow cytometry; hits give high values | fluorescence (KMESF) at 10 µM | 0.38% of 220,000 active; in the data active = fluorescence above about 47
RGS7-Gao reg: human RGS7-Galphao interaction regulation. P09471. Multiplexed bead flow cytometry, RGS7-Galphao binding; actives lie on both sides. binding response (% of control), % at 10 µM. 0.35% of 220,000 active. AID 1439; in the data active = binding response below about 49% or above about 150%; inconclusive = no clear call, values can overlap the other calls; inactive = in between;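 note: fluorescent Galphao held in activated GDP-AlF4 state binding bead-coupled RGS7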
RGS8-Gao: regulators of human RGS8-Galphao interaction. multiplexed bead flow cytometry, RGS8-Galphao binding; actives lie on both sides. 0.34% of 220,000 active. AID 1423. response (percent of control binding), % at 10 µM; in the data active = response below about 60% or above about 140%; inactive = in between;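 note: Galphao activated as the GDP aluminium fluoride complex binding bead-coupled RGS8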
RGS4-Gao HTS: RGS4-Galphao interaction regulator (human); shares compounds with RGS16-Gao; RGS4–Galpha-o binding response, % at 10 µM; multiplexed bead flow cytometry, RGS–Galpha-o binding; 99% of 1,600 active;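 note: fluorescently labeled Galpha-o bound to GDP with aluminium fluoride binding biotinylated RGS beads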
Biotin-avidin: interferes with biotinylated probe binding to avidin beads; shares compounds with RGS16-Gao; streptavidin beads, fluorescein-biotin binding, flow cytometry; inhibition, % at 10 µM; 1,700 tested, under 10 active;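 active = inhibition above 50%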;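 note: median green fluorescence of gated singlet beads compared with DMSO control wells; 0% = DMSO wells and 100% = complete loss of bead fluorescence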
RGS8-Gao confirm: RGS8-Galphao interaction regulation, single point confirmation. shares compounds with RGS16-Gao. bead-based flow cytometry RGS8-Galphao binding, fluorescence; actives lie on both sides. binding response (% of control), % at 10 µM. 3% of 1,700 active; in the data active = binding response below about 72% or above about 130%; inactive = in between;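 note: Galphao activated as GDP AlF4 complex before binding bead RGS8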
RGS7-Gao single: confirmation of regulators of human RGS7-Galphao interaction; shares compounds with RGS16-Gao; 7.8% of 1,700 active; response (percent of control binding), % at 10 µM; bead-based flow cytometry RGS7-Galphao binding; actives lie on both sides; in the data active = response below about 75% or above about 130%; inactive = in between;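 note: fluorescent Galphao activated with GDP and aluminum fluoride binding bead-coupled RGS7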
RGS16-Gao single: RGS16-Galphao interaction regulation, single point confirmation; shares compounds with RGS16-Gao; bead-based flow cytometry, RGS16-Galphao binding; actives lie on both sides; response (% of control binding), % at 10 µM; 4% of 1,700 active; in the data active = response below about 74% or above about 130%; inactive = in between;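 note: Galphao activated as the GDP aluminium fluoride complex binding bead-coupled RGS16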
RGS4-Gao confirm: RGS4-Galphao interaction regulation, single point confirmation. shares compounds with RGS16-Gao. RGS4-Galphao binding, multiplexed bead flow cytometry; actives lie on both sides. binding response (% of control), % at 10 µM. 4% of 1,700 active. AID 1840; in the data active = binding response below about 74% or above about 130%; inactive = in between
RGS19-Gao conf: RGS19-Galphao interaction regulation, single point confirmation; shares compounds with RGS16-Gao; bead-based flow cytometry RGS19-Galphao binding; actives lie on both sides; AID 1841; 5% of 1,700 active; response (percent of control binding), % at 10 µM; in the data active = response below about 50% or above about 160%; inactive = in between;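 note: 100% = no compound control and 0% = blank background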
The depositor's hits bear a star; ? = inconclusive; / = no result given; [ ] = another dose, or the depositor's remark. Only some compounds are listed: those with a hit (about 1.2% of all), similar ones and a draw of the others. Unless noted, the rule behind the calls is not given here.

SMILES | RGS4-Gao reg | GSH fluor | RGS16-Gao | Avidin fluor | RGS7-Gao reg | RGS8-Gao | Biotin-avidin | RGS8-Gao confirm | RGS7-Gao single | RGS16-Gao single | RGS4-Gao confirm | RGS19-Gao conf | others
Cc1nn(C)c(C(=O)NC2C3CC4CC(C3)CC2C4)c1Cl (stereo unspecified) | 87 | 11 | 9.8* | 5 | 87 | 63 | 0 | 100 | 94 | 93 | 96 | 93 | RGS4-Gao HTS=87*
Cc1cc(C)nc(/N=C2\NC(=O)CC3C(=O)NCCN23)n1 (stereo unspecified) | 21* | 24 | 10* | 4 | 12* | 13* | 0 | 105 | 95 | 101 | 102 | 79
Cc1ccc2nc(Cl)c(/C=N/Nc3ccc(C(=O)O)cc3)cc2c1 | 105 | / | 107 | 9 | ? | 105 | / | / | / | / | / | /
COCCN(CCOC)C(=O)COC(=O)c1ccc(Cl)c(S(=O)(=O)N(C)c2ccccc2)c1 | 102 | 11 | 102 | 5 | 101 | 100 | / | / | / | / | / | /
CCOc1ccc2[nH]c(=O)c(CN(CCN3CCCC3)C(=S)Nc3ccccc3OC)cc2c1 | 101 | 10 | 104 | 21 | 100 | 101 | / | / | / | / | / | /
CCOc1c(O)ccc(C2NC(=O)NC(C)=C2C(=O)OC)c1[N+](=O)[O-] (stereo unspecified) | 100 | 11 | 99 | 20 | 104 | 100 | / | / | / | / | / | /
Cc1nn(C(=O)N2CCCCC2)c(C)c1CN1C(=O)c2ccccc2C1=O | / | 12 | / | / | / | / | 0 | 102 | 105 | 103 | 103 | 66
COc1ccc(NC(=O)CC2SC(=N)N(c3ccccc3)C2=O)c(OC)c1 (stereo unspecified) | 4.8* | 16 | -5.4* | -1 | 4.1* | 8.2* | -3 | 99 | 90 | 96 | 96 | 96
c1ccc(-c2nc(-c3ccco3)n3ccccc23)cc1 | -6.6* | 20 | -2.4* | -2 | 0.6* | 7.9* | 1 | 90 | 87 | 91 | 97 | 83
COc1ccc(CN2CCc3ccccc3C2)c(OC)c1 | 101 | / | 102 | 7 | ? | 101 | / | / | / | / | / | /
CS(=O)(=O)c1nc(-c2ccc(Br)cc2)n[nH]1 | 101 | 10 | 98 | 15 | 104 | 98 | / | / | / | / | / | /
COc1cc(C=O)ccc1Oc1nc(Nc2ccc(F)cc2F)nc(N2CCOCC2)n1 | 103 | 13 | 101 | 21 | 103 | 106 | / | / | / | / | / | /
COc1ccc(C2C(C#N)=C(N)Oc3c2sc2nc(C)cc(C)c32)cc1 (stereo unspecified) | 121 | 6 | 187*[activator] | 89* | 117 | 103 | -1 | 101 | 101 | 100 | 102 | 104 | RGS4-Gao HTS=121*
Cc1cc(C(=O)NN)c(Cl)cc1Cl | 21* | / | 13* | 0 | ? | 27* | 2 | 111 | 107 | 107 | 105 | 107
Cc1cc(C(=O)N2CCN(CCc3ccccc3)CC2)no1 | 227*[activator] | 30 | 303*[activator] | / | 224*[activator] | 172*[activator] | 1 | 93 | 58* | 70* | 73* | 39*
COc1ccc(/C(O)=C2/C(=O)C(=O)N(Cc3ccco3)C2c2cccs2)cc1 (stereo unspecified) | 103 | 17 | 110 | 23 | 107 | 104 | / | / | / | / | / | /
COc1ccc(-n2c(SCC(N)=O)nnc2-c2cccnc2)cc1 | 106 | 26 | / | / | 103 | / | 1 | 102 | 101 | 100 | 101 | 96
COC(=O)c1c(NC(=O)COC(=O)CCS(=O)(=O)c2ccc(C)cc2)sc(C)c1C | 92 | 9 | 255*[activator] | 3 | 83 | 106 | 1 | 104 | 139*[activator] | 115 | 118 | 160*[activator] | RGS4-Gao HTS=92*
Cn1ncc2c(N3CCN(c4ccc(Cl)c(Cl)c4)CC3)ncnc21 | 99 | 18 | 97 | 10 | ? | 100 | / | / | / | / | / | /
Oc1ccc(N2CCN(C(c3cccnc3)c3nnnn3Cc3ccccc3)CC2)cc1 (stereo unspecified) | -26* | 29 | -26* | -4 | -9.4* | 8.1* | 0 | 88 | 99 | 91 | 97 | 77
COc1ccc(N2CCN(C(c3cc4cc(C)ccc4[nH]c3=O)c3nnnn3Cc3ccccc3)CC2)cc1 (stereo unspecified) | / | 40 | / | / | / | / | 2 | 99 | 100 | 98 | 100 | 98
CC12CCC(C1)C(C)(C)C2OC(=O)c1ccccc1C(=O)O (stereo unspecified) | 155*[activator] | / | 145 | 5 | ? | 128 | -1 | 93 | 90 | 92 | 92 | 107
CCCCOC(=O)c1ccc(NC(=O)c2ccccc2OC)cc1 | 77 | 7 | 18* | 2 | 79 | 70 | 1 | 102 | 106 | 102 | 104 | 102 | RGS4-Gao HTS=77*
O=C(CCCNS(=O)(=O)c1ccc(Cl)c(Cl)c1)NCCc1ccccn1 | 145 | 13 | 145 | 12 | 157*[activator] | 143*[activator] | 0 | 98 | 101 | 100 | 97 | 98 | RGS4-Gao HTS=145*
CC(=O)O/N=C1\C(=O)N(Cc2ccc(C)cc2)c2ccccc21 | 76 | 15 | 18 | 10 | 71 | 58* | / | / | / | / | / | / | RGS4-Gao HTS=76*
COc1cccc(N2CCN(CC(=O)NCc3cccs3)CC2)c1 | / | 18 | / | / | / | / | 0 | 102 | 99 | 100 | 99 | 99
Cc1c(/C=N/NC(=O)c2cccnc2)c2ccccc2n1Cc1ccccc1 | 120 | 22 | 115 | 8 | 154*[activator] | 106 | 3 | 103 | 124 | 106 | 114 | 111 | RGS4-Gao HTS=120*
CCCc1nc2ccc(NC(=O)NCCC(=O)OCC)cc2c(=O)n1Cc1ccc(Cl)cc1 | 89 | 16 | 8.6* | 3 | 85 | 69 | 0 | 103 | 100 | 103 | 102 | 103 | RGS4-Gao HTS=89*
C/C(=N\O)c1ncc(C(F)(F)F)cc1Cl | 96 | 17 | 94 | 6 | 95 | 97 | / | / | / | / | / | /
